# “And” between values parts separate entries of the source, which are not always exact repeats. Identical values can stand only once. Like-named read-outs stand apart in the source and are kept apart here.
# Columns and labels:
# FGFR4 = conditions: concentration: 1 μM, replicates: in singlicate; n = 1
# FGR = conditions: concentration: 1 μM, replicates: in singlicate, n = 1
# FLT1 = conditions: concentration: 1 μM, replicates: in singlicate, n = 1
# FLT3-autoinhibited = conditions: concentration: 1 μM, replicates: in singlicate, n = 1
# FLT3 = conditions: concentration: 1 μM, replicates: in singlicate, n = 1
# FLT4 = conditions: concentration: 1 μM, replicates: in singlicate; n = 1
# FRK = conditions: concentration: 1 μM, replicates: in singlicate, n = 1
# FYN = conditions: concentration: 1 μM, replicates: in singlicate, n = 1
# GAK = conditions: concentration: 1 μM, replicates: in singlicate, n = 1
# GCN2(Kin.Dom.2,S808G) = tested on: T1, GCN2(Kin.Dom.2,S808G); conditions: concentration: 1 μM, replicates: in singlicate, n = 1
# T1 construct: gene EIF2AK4
# GRK1 = conditions: concentration: 1 μM, replicates: in singlicate, n = 1
# GRK2 = tested on: T2, GRK2; conditions: concentration: 1 μM, replicates: in singlicate; n = 1
# T2 construct: gene ADRBK1
# GRK3 = tested on: T3, GRK3; conditions: concentration: 1 μM, replicates: in singlicate, n = 1
# T3 construct: gene ADRBK2
# GRK4 = conditions: concentration: 1 μM, replicates: in singlicate, n = 1
# GRK7 = conditions: concentration: 1 μM, replicates: in singlicate; n = 1
# GSK3A = conditions: concentration: 1 μM, replicates: in singlicate, n = 1
# GSK3B = conditions: concentration: 1 μM, replicates: in singlicate, n = 1
# HASPIN = tested on: T4, HASPIN; conditions: concentration: 1 μM, replicates: in singlicate, n = 1
# T4 construct: gene GSG2
# HCK = conditions: concentration: 1 μM, replicates: in singlicate, n = 1
# HIPK1 = conditions: concentration: 1 μM, replicates: in singlicate, n = 1
# 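Note: KINOMEscan kinase panel screen.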
compound,measurement,setting,value
Cl.Cn1ccc(-c2cccc(Nc3ccnc4cc(-c5nccs5)ccc34)c2)n1 [GW525701],%Inh,FGFR4,0%
same,%Inh,FGR,53%
same,%Inh,FLT1,0%
same,%Inh,FLT3-autoinhibited,0%
same,%Inh,FLT3,0%
same,%Inh,FLT4,7%
same,%Inh,FRK,0%
same,%Inh,FYN,3%
same,%Inh,GAK,19%
same,%Inh,"GCN2(Kin.Dom.2,S808G)",0%
same,%Inh,GRK1,1%
same,%Inh,GRK2,0%
same,%Inh,GRK3,64%
same,%Inh,GRK4,0%
same,%Inh,GRK7,0%
same,%Inh,GSK3A,0%
same,%Inh,GSK3B,12%
same,%Inh,HASPIN,8%
same,%Inh,HCK,0%
same,%Inh,HIPK1,0%
Nc1nc(-c2ccc3c(N)n[nH]c3c2)cc(N2CCC[C@@H](C(=O)Nc3ccccc3)C2)n1.O=C(O)C(F)(F)F.O=C(O)C(F)(F)F [GSK2288359],%Inh,FGFR4,8%
same,%Inh,FGR,15%
same,%Inh,FLT1,6%
same,%Inh,FLT3-autoinhibited,29%
same,%Inh,FLT3,0%
same,%Inh,FLT4,0%
same,%Inh,FRK,0%
same,%Inh,FYN,38%
same,%Inh,GAK,0%
same,%Inh,"GCN2(Kin.Dom.2,S808G)",0%
same,%Inh,GRK1,0%
same,%Inh,GRK2,0%
same,%Inh,GRK3,0%
same,%Inh,GRK4,27%
same,%Inh,GRK7,0%
same,%Inh,GSK3A,20%
same,%Inh,GSK3B,14%
same,%Inh,HASPIN,0%
same,%Inh,HCK,0%
same,%Inh,HIPK1,0%
Fc1ccc(Nc2nccc(-c3c(-c4ccc(Cl)cc4)nn4ncccc34)n2)cc1F [GW829058],%Inh,FGFR4,5%
same,%Inh,FGR,12%
same,%Inh,FLT1,8%
same,%Inh,FLT3-autoinhibited,14%
same,%Inh,FLT3,40%
same,%Inh,FLT4,1%
same,%Inh,FRK,32%
same,%Inh,FYN,7%
same,%Inh,GAK,14%
same,%Inh,"GCN2(Kin.Dom.2,S808G)",3%
same,%Inh,GRK1,22%
same,%Inh,GRK2,11%
same,%Inh,GRK3,18%
same,%Inh,GRK4,21%
same,%Inh,GRK7,35%
same,%Inh,GSK3A,0%
same,%Inh,GSK3B,31%
same,%Inh,HASPIN,37%
same,%Inh,HCK,15%
same,%Inh,HIPK1,33%
COc1ccc(-c2nc3n(c2-c2ccncc2)CCC3)cc1 [SKF-104493],%Inh,FGFR4,8%
same,%Inh,FGR; 1 µM,19% and 8%
same,%Inh,FLT1; 1 µM,6% and 11%
same,%Inh,FLT3-autoinhibited; 1 µM,22% and 0%
same,%Inh,FLT3; 1 µM,9% and 0%
same,%Inh,FLT4,0%
same,%Inh,FRK; 1 µM,5% and 0%
same,%Inh,FYN; 1 µM,0% and 28%
same,%Inh,GAK; 1 µM,13% and 41%
same,%Inh,"GCN2(Kin.Dom.2,S808G); 1 µM",27% and 0%
same,%Inh,GRK1; 1 µM,11% and 12%
same,%Inh,GRK2,0%
same,%Inh,GRK3; 1 µM,5% and 0%
same,%Inh,GRK4; 1 µM,27% and 2%
same,%Inh,GRK7,0%
same,%Inh,GSK3A; 1 µM,0% and 17%
same,%Inh,GSK3B; 1 µM,27% and 1%
same,%Inh,HASPIN; 1 µM,28% and 0%
same,%Inh,HCK; 1 µM,10% and 0%
same,%Inh,HIPK1; 1 µM,8% and 0%
O=c1cc(N2CCOCC2)nc2n(Cc3cccc(Cl)c3)ccn12 [GSK2296823],%Inh,FGFR4,5%
same,%Inh,FGR,15%
same,%Inh,FLT1,19%
same,%Inh,FLT3-autoinhibited,14%
same,%Inh,FLT3,0%
same,%Inh,FLT4,1%
same,%Inh,FRK,7%
same,%Inh,FYN,0%
same,%Inh,GAK,2%
same,%Inh,"GCN2(Kin.Dom.2,S808G)",0%
same,%Inh,GRK1,15%
same,%Inh,GRK2,0%
same,%Inh,GRK3,12%
same,%Inh,GRK4,47%
same,%Inh,GRK7,0%
same,%Inh,GSK3A,28%
same,%Inh,GSK3B,7%
same,%Inh,HASPIN,0%
same,%Inh,HCK,0%
same,%Inh,HIPK1,12%
